Test results: PubChem BioAssay AID1942 (Johns Hopkins Ion Channel Center, 2009)
The whole screen tested about 2,400 compounds, of which about 580 (24%) were called active. Not all results are given here. Unmarked numbers belong to inactive results.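 How the source made its calls: active means activity change at or above the mean plus 3 SD of buffer wells without dofetilide, per plate; inactive means the rest.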

The compounds below were run against Potassium voltage-gated channel subfamily KQT member 2 (Rattus norvegicus) (UniProt O88943) (assay: rat KCNQ2 channel activation by compounds alone, confirmation, counter-screen for hERG block protector project, cell-based, CHO, FluxOR thallium flux (AID 1942;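 further: normalized value minus buffer-control mean plus three SD of buffer wells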)). Settings: CHO-KCNQ2 cells, FluxOR thallium flux fluorescence; at 10 µM; hits give high values.
Sequence of Potassium voltage-gated channel subfamily KQT member 2 (Rattus norvegicus) (O88943 whole entry, looked up): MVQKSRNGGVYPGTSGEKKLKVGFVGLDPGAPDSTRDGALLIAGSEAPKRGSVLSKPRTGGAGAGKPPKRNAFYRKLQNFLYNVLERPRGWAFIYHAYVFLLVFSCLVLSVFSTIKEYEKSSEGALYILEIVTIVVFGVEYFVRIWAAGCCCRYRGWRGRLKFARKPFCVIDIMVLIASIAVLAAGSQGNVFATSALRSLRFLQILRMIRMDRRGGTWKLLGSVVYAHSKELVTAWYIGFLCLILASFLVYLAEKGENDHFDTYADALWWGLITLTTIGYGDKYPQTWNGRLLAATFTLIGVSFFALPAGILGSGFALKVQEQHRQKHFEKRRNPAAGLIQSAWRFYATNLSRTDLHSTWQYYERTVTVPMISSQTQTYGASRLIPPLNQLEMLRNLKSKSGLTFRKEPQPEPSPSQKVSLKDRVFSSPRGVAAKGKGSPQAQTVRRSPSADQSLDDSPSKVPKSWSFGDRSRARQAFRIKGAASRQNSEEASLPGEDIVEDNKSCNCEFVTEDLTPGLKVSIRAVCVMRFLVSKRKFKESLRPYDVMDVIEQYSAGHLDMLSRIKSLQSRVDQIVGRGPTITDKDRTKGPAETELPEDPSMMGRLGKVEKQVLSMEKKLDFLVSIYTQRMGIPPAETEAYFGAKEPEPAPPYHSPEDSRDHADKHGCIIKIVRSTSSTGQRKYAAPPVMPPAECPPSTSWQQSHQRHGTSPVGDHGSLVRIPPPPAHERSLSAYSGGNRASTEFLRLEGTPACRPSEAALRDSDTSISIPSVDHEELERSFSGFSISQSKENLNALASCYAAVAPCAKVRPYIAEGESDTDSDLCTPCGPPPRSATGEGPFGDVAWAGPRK
`O=C(NC(=S)N1CCN(c2ccccc2)CC1)c1c(F)cccc1F` was tested, and the activity change, less the hit threshold was -2.6%.
For `NC(=O)C1CCN(C(=O)c2cc3c(s2)CCCC3)CC1`, the activity change, less the hit threshold was 12% (active).
With `Cc1ccc(/C=N/NC(=O)c2cc(-c3ccncc3)nc3ccccc23)o1` the activity change, less the hit threshold was -26.9%.
With `Cc1cccc(NC(=S)NC(=O)c2ccc(Br)o2)c1C` the activity change, less the hit threshold was 12.7% (active).
Work on `O=C1NC2(CCCCCC2)C(=O)N1Cc1ccccc1` yielded an activity change, less the hit threshold of -17.6%.
`Cc1ccc(OC(=O)c2sc3ncn(C)c(=O)c3c2C)cc1` gave an activity change, less the hit threshold of -29.2%.
`C=C(C)Cc1c(C)nc(-c2ccccc2)[nH]c1=O` was tested, and the activity change, less the hit threshold was -12.3%.
`O=C1CCN(S(=O)(=O)c2ccc(Cl)cc2)CCN1` showed an activity change, less the hit threshold of -21.6%.
For `CCCCC(=O)Nc1ccc(NCc2ccc(C)s2)cc1`, the activity change, less the hit threshold was 42.5% (active).
`Cc1cc(NC(C)C)n2c(nc3ccccc32)c1C#N` was tested, and the activity change, less the hit threshold was -21.5%.
Compound `O=C(O)CCCCn1c(SCc2ccccc2Cl)nc2ccsc2c1=O` has an activity change, less the hit threshold of -5.9%.
Work on `O=C(CSc1cn(CC(=O)N2CCCC2)c2ccccc12)NCC1CCCO1` (stereo not drawn) yielded an activity change, less the hit threshold of -27.5%.
`COc1ccc(/C=C2\SC(c3ccc(C)cc3)=NC2=O)cc1OC` was tested, and the activity change, less the hit threshold was -17.7%.
`C/C(=N\NC(=O)c1ccc(Cl)cc1)c1ccc(Br)s1` was tested, and the activity change, less the hit threshold was -6.9%.
Work on `COc1ccc(N2CCN(C(=S)NC(=O)c3cccs3)CC2)c([N+](=O)[O-])c1` yielded an activity change, less the hit threshold of -6.4%.
`CC(=O)c1ccc(S(=O)(=O)NCc2ccc(C(=O)N(C)CC(=O)Nc3cccc(F)c3)cc2)cc1` showed an activity change, less the hit threshold of -9.1%.
Work on `Cc1cccc(N2CCN(C(=O)CNC(=O)c3cccc([N+](=O)[O-])c3)CC2)c1C` yielded an activity change, less the hit threshold of -27.6%.
`Fc1ccc2nc(Nc3nc4c(F)cc(F)cc4s3)sc2c1` gave an activity change, less the hit threshold of -10.7%.
Work on `CCN(Cc1ccc(OC)c(F)c1)C(=O)C1CCCO1` (stereo not drawn) yielded an activity change, less the hit threshold of -7.1%.
With `CCOC(=O)c1c(NS(=O)(=O)Cc2ccccc2)sc2c1CCCC2` the activity change, less the hit threshold was 32.5% (active).
For `Cc1ccc(N=Cc2cc(Br)cc(Cl)c2O)cc1`, the activity change, less the hit threshold was 5.8% (active).
With `Cc1cc(C)c(NC(=O)C2CC3CCC2C3)c(C)c1` (stereo not drawn) the activity change, less the hit threshold was 75.9% (active).
Compound `COc1ccc(C(=O)NC(=S)N(C)C2CCCCC2)cc1` has an activity change, less the hit threshold of -3.2%.
For `O=C(NC(=S)N1CCCc2ccccc21)c1ccc(Br)cc1`, the activity change, less the hit threshold was 18.2% (active).
For `Cc1ccc(-c2onc3ccc(Cl)cc23)cc1`, the activity change, less the hit threshold was -16.5%.
For `CCOc1cccc(C(=O)Nc2ccc3[nH]ncc3c2)c1`, the activity change, less the hit threshold was -15.8%.
For `CSc1nc(=S)cc(C)[nH]1`, the activity change, less the hit threshold was -1.9%.
In the case of `Cc1[nH]n(-c2ccc(Cl)cc2)c(=O)c1/C=N/c1nnc(-c2ccccc2)s1`, the activity change, less the hit threshold is reported as 170% (active).
`O=C(COc1ccc(C(=O)c2ccccc2)cc1)Nc1cccnc1` was tested, and the activity change, less the hit threshold was -35%.
In the case of `O=C(NC(=S)NCCc1ccc(Cl)cc1)c1ccco1`, the activity change, less the hit threshold is reported as -7.7%.
With `COc1cccc(C(=O)/C=C/Nc2ccc(S(=O)(=O)Nc3cnc4ccccc4n3)cc2)c1` the activity change, less the hit threshold was -20.6%.
For `Cc1nnc(NC(=O)C2CCCN(S(=O)(=O)c3ccccc3C(F)(F)F)C2)s1` (stereo not drawn), the activity change, less the hit threshold was 4.9% (active).
With `O=C(c1cccs1)N1CCN=C1SCc1ccccc1` the activity change, less the hit threshold was -22.6%.
`COc1cccc2sc(Nc3nnc(-c4ccccc4Cl)o3)nc12` was tested, and the activity change, less the hit threshold was 9.4% (active).
For `S=c1[nH]c2cc(Cl)ccc2s1`, the activity change, less the hit threshold was 106% (active).
`COC(=O)C1=NN(C(=O)c2ccc(Cl)cc2)C(O)(c2ccccc2)C1` (stereo not drawn) was tested, and the activity change, less the hit threshold was 76.9% (active).
`Cc1cccnc1NC(=O)c1csnn1` gave an activity change, less the hit threshold of -13.6%.
`CCCn1c(=S)[nH]c2ccc(C(F)(F)F)cc21` gave an activity change, less the hit threshold of -3.6%.
For `Cc1[nH]n(-c2ccc(F)cc2)c(=O)c1/C=N/c1sc2c(c1C#N)CCCC2`, the activity change, less the hit threshold was 21.6% (active).
With `CCCCCC/C(C)=C1/SC(=S)NC1=O` the activity change, less the hit threshold was 71.1% (active).
`NS(=O)(=O)c1ccc(Sc2ccc3c(c2)CCC3)nc1` gave an activity change, less the hit threshold of -2.7%.
In the case of `Cc1ccc(C(=O)NC(=S)N(C)C2CCCCC2)cc1`, the activity change, less the hit threshold is reported as 5.4% (active).
For `CC(C)(C)c1ccc(C(=O)NC(=S)Nc2nc3c(s2)CCCC3)cc1`, the activity change, less the hit threshold was 10% (active).
With `Clc1ccc(Nc2nc3cccnc3s2)cc1` the activity change, less the hit threshold was -20.7%.
`CC(Oc1ccc(Cl)cc1Cl)C(=O)Nc1cccnc1` (stereo not drawn) showed an activity change, less the hit threshold of -25.1%.
With `O=C(/C=C/c1ccccc1)c1cc(Br)ccc(=O)c1O` the activity change, less the hit threshold was 15% (active).
In the case of `O=C(N/N=C/c1ccccn1)c1cc(-c2ccc(Br)cc2)nc2ccccc12`, the activity change, less the hit threshold is reported as -26.1%.
`C/C(=C/CCC(C)C1CCC2(C)C3CCC4C(C)(C)C(=O)CCC4(C)C3=CCC12C)C(=O)O` (stereo not drawn) was tested, and the activity change, less the hit threshold was -17.4%.
`Cc1ccc(CNS(=O)(=O)c2cc3c4c(c2)CCN4C(=O)CC3)cc1` gave an activity change, less the hit threshold of -11.7%.
`CC(=O)Nc1ccc(S(=O)(=O)N2CCC(NC(=O)c3ccccc3)CC2)cc1` was tested, and the activity change, less the hit threshold was -20.1%.
Compound `CC(=O)c1cccc(NC(=O)NCc2cccs2)c1` has an activity change, less the hit threshold of -14.9%.
`Cc1ccc2nc(NC(=S)NC(=O)c3ccco3)sc2c1` was tested, and the activity change, less the hit threshold was -6.5%.
In the case of `O=C(Nc1ccc(-c2csc(Nc3cccc(C(F)(F)F)c3)n2)cc1)c1ccccc1`, the activity change, less the hit threshold is reported as -23.8%.
With `CCC(C)NC(=O)CSc1ncnc2sccc12` (stereo not drawn) the activity change, less the hit threshold was -14.8%.
Compound `Oc1c(Cl)cc(Cl)cc1Sc1cc(Cl)cc(Cl)c1O` has an activity change, less the hit threshold of -1.7%.
For `Cc1ccc(C2=NN(C(=O)CCCC(=O)O)C(c3ccc4c(c3)OCO4)C2)cc1` (stereo not drawn), the activity change, less the hit threshold was -16.6%.
For `N=C1SCC(=O)N1c1ncc(Cc2ccccc2Cl)s1`, the activity change, less the hit threshold was -20.8%.
With `CCCCn1nnc(NC(=O)Cc2ccc(Cl)cc2)n1` the activity change, less the hit threshold was -11.7%.
For `CCN1CCCC(CO)(Cc2ccccc2)C1` (stereo not drawn), the activity change, less the hit threshold was -9.6%.
In the case of `CSc1nc2sc3c(c2c(=S)[nH]1)CC(C)(C)OC3`, the activity change, less the hit threshold is reported as 73.2% (active).
`N#Cc1c(NC(=O)c2cc(-n3cnnc3)ccc2Cl)sc2c1CCCC2` showed an activity change, less the hit threshold of -10.6%.
`Cc1onc(C(=O)N2CCC(C(N)=O)CC2)c1-c1ccccc1Cl` showed an activity change, less the hit threshold of -22.2%.
Work on `O=C(COC(=O)c1cc[n+]([O-])cc1)Nc1cc([N+](=O)[O-])ccc1Cl` yielded an activity change, less the hit threshold of -11.7%.
